Data published in PubChem BioAssay (NCI).
This is part of a sample that, as a whole, favours compounds with a hit. Of some 83,000 tested, about 20% had one in any assay.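 How to read the values: 0–100, growth inhibition (40 = 60% inhibited); 0, no net growth; -100 to 0, cell death (-40 = 40% of starting cells died; -100 = all dead).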 Active and inactive are the calls of the source.

Each molecule was assayed on HT29 colon (assay: NCI-60 one-dose screen, 48 h (100 = growth as untreated, 0 = no growth, -100 = all killed)). Settings: 10 µM.
Description: Growth inhibition of the HT29 human tumor cell line is measured as a screen for anti-cancer activity. Cells are grown in 96 well plates and exposed to the test compound for 48 hours. Compounds are tested at a single concentration, which is 10^-5 M for most compounds. The reported endpoint is percent growth (GI% or GIPRCNT), where numbers from 0 - 100% represent growth inhibition, and numbers from -100% - 0 represent cell death. For example, a value of 40 represents 60% growth inhibition. A value of 0 means no net growth occurred over the course of the experiment. A value of -40 indicates 40% of cells at the beginning of the experiment died by the end of the experiment. A value of -100 means all cells are dead at the end of the experiment.
NCI-60 Human Tumor Cell Lines Screen was performed using the standard one-dose NCI protocol, which is described in more detail at https://dtp.cancer.gov/discovery_development/nci-60/default.htm.
Compounds with GIPRCNT values below 10 were considered active. Activity score was based on GIPRCNT using the following formula: […]
Score is 0 for GIPRCNT values of 100 or above, 50 for GIPRCNT values of 0, and 100 for GIPRCNT values of -100.

SMILES	growth
Cc1cc(CC(C)CC(C)(C)C)n(O)c(=O)c1 (stereo not given) (tested in a mixture with another compound)	53.2% (inactive)
C=CCn1c(SCC(=O)Nc2ccc(C(=O)/C=C/c3ccc(Cl)cc3)cc2)nnc1-c1cc(-c2ccccc2)nc2ccccc12	40.9% (inactive)
CC(=O)COc1ccc(Cl)cc1Cl	105% (inactive)
O=C(CCCSc1nc(-c2ccc(Cl)cc2)cc(-c2ccc(Cl)cc2)n1)NO	23.2% (inactive)
CCCc1cn(CC(=O)Nc2nc3ccccc3s2)nn1	104% (inactive)
CN1CCc2c(sc3nc4n(-c5ccc(Cl)cc5)c(=O)[nH]n4c(=O)c23)C1	86.4% (inactive)
COc1cc2c(Nc3ccc(S(N)(=O)=O)cc3)ncnc2c(OC)c1OC	105% (inactive)
N#Cc1c(-c2ccc(Cl)cc2)n(O)c2ccccc12	82.8% (inactive)
COc1cc(C)ccc1Oc1nc(Nc2ccc(N3CCOCC3)cc2)ncc1NC(=O)Nc1cc(C(F)(F)F)cc(C(F)(F)F)c1	63.8% (inactive)
O=S(=O)(Oc1ccc(-c2ccc3sccc3c2)cc1)c1ccc(F)cc1	96% (inactive)
COc1cc(-c2nn(-c3ccc(NC(=O)NCCNS(=O)(=O)c4ccc(F)cc4)cc3)cc2-c2ccncc2)ccc1Cl	-24.9% (active)
COc1cc2c(Nc3ccc(-c4ccc(N)cc4)cc3)ncnc2c(OC)c1OC	46.2% (inactive)
CCC1NC(=O)c2cc(S(N)(=O)=O)c(Cl)cc2N1 (stereo not given)	109% (inactive)
C=C(NC(=O)C(=C)NC(=O)c1csc(C2=NC3c4csc(n4)C4NC(=O)c5csc(n5)C(C(C)(O)C(C)O)NC(=O)C5CSC(=N5)C(=CC)NC(=O)C(C(C)O)NC(=O)c5csc(n5)C3(CC2)NC(=O)C(C)NC(=O)C(=C)NC(=O)C(C)NC(=O)C(C(C)CC)NC2C=Cc3c(C(C)O)cc(nc3C2O)C(=O)OC4C)n1)C(N)=O (stereo not given)	3.8% (active)
O=C(CI)OCC(COC(=O)CI)OC(=O)CI	79.2% (inactive)
CCn1cc(CNc2ccc(C(=O)Nc3ccc4ccccc4c3)cc2)c(C)n1	75.7% (inactive)
Cc1c(Cl)cccc1NC(=O)CN1CCOCC1	84.2% (inactive)
NC(=O)c1cccc(-n2ccc3cc(NC(=O)Nc4ccc(Cl)c(C(F)(F)F)c4)ccc32)n1	61.9% (inactive)
NS(=O)(=O)Oc1ccc(NC(=O)C2CCCCCC2)cc1	108% (inactive)
Cc1cc(O)ccc1C1=NN(c2ccc(S(C)(=O)=O)cc2)C(=O)CC1	38.9% (inactive)

SMILES	growth
CC1=NN(C(=O)c2nn(-c3ccc(Cl)cc3)cc2O)C(=O)C1	41.8% (inactive)
COc1ccc(C(=O)N2C=Cc3ccccc3C2C#N)cc1 (stereo not given)	110% (inactive)
COc1ccc([C@H]2[C@H](C(=O)Nc3cccnc3)c3ccccc3C(=O)N2c2ccccc2)cc1	81.3% (inactive)
COc1ccc(C(=O)c2cc3c(OC)c(OC)c(OC)cc3[nH]2)cc1	14.2% (inactive)
CCOC(=O)c1sc2ncnc(Nc3ccc4c(cnn4C(=O)Nc4ccc(C)c(Cl)c4)c3)c2c1C	90% (inactive)
O=C(Nc1ccc2c(O)cc(S(=O)(=O)O)cc2c1)c1ccc([N+](=O)[O-])cc1	95.3% (inactive)
CCOC(=O)N/N=C/c1ccc(OC)c(OC)c1	104% (inactive)
CNC(=O)c1cn2c3c(c(N4CCN(C)CC4)c(F)cc3c1=O)OC[C@@H]2C	96.2% (inactive)
COc1cc(-c2ccc(N=Nc3ccc4c(S(=O)(=O)O)ccc(N)c4c3O)c(OC)c2)ccc1N=Nc1ccc2c(S(=O)(=O)O)ccc(N)c2c1O	105% (inactive)
CCCCN(CCCC)C(=O)[C@H](CC)[C@@H]1CC[C@@H](C)[C@@H]([C@H](C)[C@@H](O)[C@@H](C)C(=O)[C@H](CC)C2O[C@]3(C=CC(=O)[C@]4(CC[C@@](C)([C@H]5CC[C@](O)(CC)[C@H](C)O5)O4)O3)[C@H](C)C[C@@H]2C)O1 (stereo not given in full)	20.9% (inactive)
COc1ccc(C2CC(c3cccs3)=NN2c2ccc(S(N)(=O)=O)cc2)cc1 (stereo not given)	86.8% (inactive)
CC(C)(C)OC(=O)CN1CCc2c(sc3ncnc(N/N=C/c4cccc5ccccc45)c23)C1	45% (inactive)
O=C(Nc1ccc(F)cc1)c1cc2ccccc2cc1O	95.8% (inactive)
Cc1cc(Cl)ccc1Nc1nc(C(F)(F)F)ccc1C(=O)N/N=C/c1c(Cl)cccc1Cl	3.29% (active)
CC(C)c1ccc(C(C)C(=O)N(CC2=C(C(C)c3ccccn3)c3ccccc3C2)C(C)C)cc1 (stereo not given)	22.3% (inactive)
C[C@@H](O)[C@H]1C(=O)N2C(C(=O)O)=C(SC3CN[C@H](C(=O)N(C)C)C3)[C@H](C)[C@H]12 (stereo not given in full)	103% (inactive)
O=C(CCCCC(=O)Oc1c(Cl)cc(Cl)cc1[N+](=O)[O-])Oc1c(Cl)cc(Cl)cc1[N+](=O)[O-]	103% (inactive)
Cc1c(Cl)cccc1NC(=O)CCCl	95.4% (inactive)
C=CCn1c(SCC(=O)Nc2ccc(C(=O)/C=C/c3ccc(OC)cc3)cc2)nnc1-c1ccc(OC)c(OC)c1	89.8% (inactive)
COc1ccccc1-n1c(-c2csc(NC(C)=O)n2)n[nH]c1=S	95.1% (inactive)
